# Compounds without any hit were thinned out: in the full panel of roughly 83,000, 20% have a hit.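 Cell lines were cultured in 96-well plates, exposed to a single compound concentration, and assessed for percent growth 48 hours later.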 Unmarked numbers belong to inactive results. The source made the active and inactive calls. Rule for the calls: active = growth percent below 10; inactive = the rest.
# Assays:
# Test in all cases: NCI-60 one-dose screen, 48 h (100 = growth as untreated, 0 = no growth, -100 = all killed)
# Settings in all cases: 10 µM unless noted
# [1] = system: SK-MEL-2 melanoma
# [2] = system: EKVX NSCLC
# [3] = system: SN12C renal
# [4] = system: UO-31 renal
# [5] = system: TK-10 renal
# [6] = system: ACHN renal
# [7] = system: CAKI-1 renal
# [8] = system: A498 renal
# [9] = system: CCRF-CEM leukemia
# [10] = system: MOLT-4 leukemia
SMILES,growth [1],growth [2],growth [3],growth [4],growth [5],growth [6],growth [7],growth [8],growth [9],growth [10]
COc1ccc(Oc2nc(Nc3ccc(N4CCOCC4)nc3)ncc2NC(=O)c2cc(OC)cc(OC)c2)cc1,47.6%,89.3%,93.7%,56.3%,83.4%,75.1%,67.3%,53.7%,64.2%,
Cc1cc(N(CCCNc2ccnc3cc(Cl)ccc23)Cc2ccccn2)nc(N2CCOCC2)n1,97.9%,89.5%,95.6%,63.9%,110%,101%,87.8%,92.5%,86%,
C=C(CNCCc1ccc(O)cc1)[C@@H]1CC[C@]2(COC3CCCCO3)CC[C@]3(C)[C@H](CC[C@@H]4[C@@]5(C)CCC(N)C(C)(C)[C@@H]5CC[C@]43C)[C@@H]12 (some centres not stated),-82.9% (active),-74.6% (active),-85.2% (active),-96.8% (active),-90.7% (active),-99% (active),-91.8% (active),-98.7% (active),-64.1% (active),
CC(=O)Nc1cccc(C2=CC(c3ccc(C)cc3)n3ncnc3N2)c1 (configuration not stated),103%,102%,101%,79.7%,110%,96.7%,106%,93.9%,110%,87.9%
Clc1ccc2c(NCCCN3CCN(c4nc(N5CCOCC5)nc5ccccc45)CC3)ccnc2c1,-5.64% (active),26.4%,45.9%,-85.9% (active),-38% (active),-29.1% (active),15.3%,71.2%,4.4% (active),
CCOc1ccc(S(=O)(=O)c2ccc(C)cc2)c2c1no[n+]2[O-],82.5%,83.9%,94.8%,83.3%,92.3%,85.6%,71.8%,67.2%,75.7%,
COc1ccc(-n2ncn(CCCCCCn3cnn(-c4ccc(OC)cc4)c3=O)c2=O)cc1,89.5%,85.8%,90.6%,72.5%,118%,87.5%,87.4%,101%,87.8%,
COc1ccc(Oc2nc(Nc3ccc(N4CCCCC4)nc3)ncc2NC(=O)c2cc(OC)cc(OC)c2)cc1,41.2%,40.8%,53.2%,33.3%,75.5%,28.8%,41.8%,39.1%,20%,
Cc1nc(-c2ccccc2)cc2c(O)c(C(=O)N/N=C/c3ccc(N(C)C)cc3)[nH]c(=O)c12,99.7%,82.5%,82%,84.2%,88.8%,67.5%,99.4%,93.9%,96.7%,22.9%
O=S(=O)(Nc1ccsc1-c1nc(-c2ccccc2)no1)c1cc(Cl)cc(Cl)c1,105%,95.6%,91.3%,83.2%,102%,98.2%,86.9%,91.1%,101%,104%
COc1ccc(/C=C(\C#N)n2nnc3cc(F)c(F)cc32)c(OC)c1OC,79%,72.8%,67%,52.4%,126%,66.2%,87.7%,91%,23.4%,
O=C1/C(=C/c2ccccc2[N+](=O)[O-])COc2ccc(O)c(O)c21,3.35% (active),7.9% (active),-29.1% (active),-67.8% (active),3.34% (active),3.22% (active),6.79% (active),77.4%,-2.4% (active),-8.56% (active)
CN(C)CCN1C(=O)c2cccc3c(-c4ccc(-c5nc6c7ccccc7c7ccccc7c6[nH]5)cc4)ccc(c23)C1=O,105%,93.9%,97.4%,96.8%,105%,112%,88%,100%,55.4%,84%
COc1cc2nc(Nc3ccc(F)cc3)nc(N)c2cc1OC,91%,106%,92%,76.1%,95.2%,101%,102%,63.6%,81.4%,65.3%
O=C1C=CC(=Nc2cc(Br)c(O)c(Br)c2)C=C1,65.2%,90.7%,78.7%,56.3%,93.8%,68.4%,82.8%,97.2%,7.46% (active),-28.9% (active)
CC(C)n1nc(C#Cc2cccc(NC(=O)c3cccc(C(F)(F)F)c3)c2)c2c(N)ncnc21,-65.2% (active),1.52% (active),-8.6% (active),-51.4% (active),-56.8% (active),-31.9% (active),-40.9% (active),-80.6% (active),11.8%,2.57% (active)
COc1ccc(/C=C2\COc3ccc(O)cc3C2=O)c(OC)c1,55.9%,70.5%,52.7%,74.9%,91.9%,85.2%,59.3%,92.4%,4.96% (active),36.8%
CCO/C=N/C1=C(C#N)C(c2ccc(OC)cc2)c2c(c3ccccc3n(C)c2=O)O1 (configuration not stated),108%,101%,98.9%,72.8%,112%,100%,89.6%,111%,100%,103%
CCCCN(CCCC)CCCn1c(=O)c2sc3ncccc3c2n2nnc(-c3ccccc3)c12,107%,-3.24% (active),99.3%,48.1%,118%,97%,-87.9% (active),117%,90.8%,94.5%
C=C1C(=O)O[C@H]2[C@H]1CC/C(COC(=O)/C=C\C(=O)NCc1ccc(Cn3c(=O)sn(-c4ccc(OC)cc4)c3=O)cc1)=C\CC[C@@]1(C)O[C@@H]21,-54.2% (active),-82.9% (active),-96.4% (active),-100% (active),-75.4% (active),-98.8% (active),-66.1% (active),7.18% (active),-11.4% (active),-26.4% (active)
N#Cc1c(N)nc2c(nnn2-c2cccc(Br)c2)c1N,103%,43.6%,93.4%,72.8%,119%,99%,98.1%,105%,97.9%,83.3%
CC(=O)C(C(C)=O)c1nc2sc3cc(Cl)ccc3n2c(=N)c1C#N,86.8%,70.7%,90%,58.4%,117%,84%,85.7%,84.5%,91.9%,67%
O=C(Oc1ccc([N+](=O)[O-])cc1)c1ccc(CBr)cc1,101%,103%,89.9%,83.3%,99.3%,95.2%,86.2%,86.5%,68.7%,82.7%
O=S(=O)(NCCNc1cc(-c2c(-c3cccc(O)c3)nc3sccn23)ccn1)c1ccc(Br)cc1,79.5%,56.8%,45.3%,-1.33% (active),83.2%,56.7%,39%,51.1%,39.9%,32.9%
COc1cc(/C=C/C(=O)c2cccc(-n3cc(-c4ccc(Cl)cc4)[nH]c3=O)c2)cc(OC)c1OC,34.1%,64.7%,56.3%,52.2%,91.7%,67.5%,65.6%,110%,4.15% (active),26.8%
CCN(CC)CCOc1ccc(/C(=C(\C)c2ccc(F)c(OC)c2)c2ccc(Cl)cc2)cc1,67.7%,56.4%,38%,7.48% (active),49.5%,25.8%,17.1%,48.1%,13.9%,-1.16% (active)
CS(=O)(=O)c1ccc(-c2[nH]c3ccc(F)cc3c2/C=N/NC(N)=S)cc1,27.4%,31.8%,21%,40.2%,37.8%,25.2%,39.4%,17%,2.97% (active),11.7%
